# Measured values from PubChem BioAssay (NCI).
# This is part of a sample that, as a whole, favours compounds with a hit. Of some 83,000 tested, about 20% had one in any assay.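 The endpoint reported here, percent growth, reads 100 for growth as untreated, 0 for no net growth and -100 for all cells dead.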 Values without a mark were called inactive. Calls of active or inactive are those of the source. How the source made its calls: active means growth percent below 10; inactive means the rest.
# Columns and labels:
# Experiment in all cases: NCI-60 one-dose screen, 48 h (100 = growth as untreated, 0 = no growth, -100 = all killed)
# Details in all cases: 10 µM unless noted
# [1] = tested on: NCI-H23 lung
# [2] = tested on: NCI-H226 lung
# [3] = tested on: NCI-H322M lung
# [4] = tested on: HOP-62 NSCLC
# [5] = tested on: NCI-H460 lung
# [6] = tested on: NCI-H522 lung
# [7] = tested on: A549/ATCC NSCLC
# [8] = tested on: 786-0 renal
# [9] = tested on: COLO 205 colon
# [10] = tested on: DU-145 prostate
# [11] = tested on: K-562 leukemia
# [12] = tested on: MALME-3M melanoma
# [13] = tested on: MDA-MB-231 breast
# [14] = tested on: RXF 393 renal
# [15] = tested on: SF-268 CNS
# [16] = tested on: SF-295 CNS
# [17] = tested on: SF-539 CNS
# [18] = tested on: UACC-257 melanoma
# [19] = tested on: M14 melanoma
Compound,growth [1],growth [2],growth [3],growth [4],growth [5],growth [6],growth [7],growth [8],growth [9],growth [10],growth [11],growth [12],growth [13],growth [14],growth [15],growth [16],growth [17],growth [18],growth [19]
Clc1cc(Cl)cc(-c2cnc3nonc3n2)c1,77.3%,104%,95.1%,87.4%,106%,-69.3% (active),103%,93.2%,72.5%,97.9%,79%,76.9%,89.7%,108%,93.5%,99.8%,107%,89.9%,90.2%
O=C1N(Cc2ccccc2Cl)c2ccccc2C12NN=C(c1ccccc1)S2 (centres undefined),54.8%,67.5%,56.5%,61.2%,17.5%,75.6%,53.4%,73.7%,100%,61.9%,43.1%,82.8%,72.8%,75.1%,51.7%,41%,66.3%,87.6%,58.3%
CC(=O)Nc1c(Br)cc2c(c1Br)Cc1cc(Br)ccc1-2,72.8%,85%,88.2%,29.1%,38.8%,76%,20.8%,87%,35%,91.9%,80.5%,99.2%,51.1%,92%,69.9%,-18.8% (active),86.5%,89.1%,62.4%
CN1C(=O)N(C)C2C1NN=c1s/c(=C\c3ccc(Br)cc3)c(=O)n12 (centres undefined),41.9%,59.8%,49.7%,32.4%,13.4%,-14.6% (active),38.8%,30.2%,0.786% (active),17.2%,10.7%,67.7%,66.1%,9.08% (active),39.4%,23.1%,7.53% (active),46%,32.8%
COc1ccc(C2=NNC(c3ccc(Oc4nc5c(c(=O)n(C)c(=O)n5C)n4C)c(OC)c3)C2)cc1 (centres undefined),103%,89.7%,102%,101%,95%,84.4%,90.5%,98.7%,127%,109%,112%,103%,93.3%,87.5%,93.4%,88.9%,97.8%,97.8%,96.9%
COc1ccc(CNc2c3ccccc3nc3ccccc23)cc1F,27%,43%,31.6%,44.5%,6.34% (active),36.2%,22.8%,26%,8.7% (active),27.2%,4.81% (active),23.6%,29.2%,11.1%,49.1%,20.1%,18.2%,37.8%,19.9%
O=c1nc(-c2ccccc2)c2cc(-c3ccc(N4CCOCC4)cc3)ccc2[nH]1,86.3%,72.1%,68.9%,73.7%,79.7%,68.3%,64.3%,78.6%,82.5%,79.7%,71.8%,98.4%,78.4%,73.4%,94.3%,88.6%,94.9%,71.6%,92.3%
NC(N)=NC1CCCCC1,101%,101%,102%,108%,113%,85.8%,94.1%,98.1%,118%,22.3%,93.5%,101%,117%,97.3%,-15.8% (active),120%,105%,90.6%,103%
COc1cc(C2CC(c3ccc(C)cc3)=NN2C=O)ccc1Oc1ccnc2cc(Cl)ccc12 (centres undefined),58.6%,49.1%,91.1%,3.38% (active),62.7%,28.3%,67.8%,18%,108%,89%,109%,98%,36.1%,0.362% (active),16.3%,1.79% (active),4.72% (active),103%,106%
C[N+](C)(C)CC(=O)N/N=C\c1ccco1,99.6%,103%,105%,86.5%,108%,85.7%,98.1%,102%,107%,104%,53.3%,100%,118%,118%,105%,106%,95.3%,106%,111%
COc1cccc(/C(C)=N/NC(=O)CSc2nc3ccccc3c(=O)n2CCc2ccc(S(N)(=O)=O)cc2)c1,31.6%,89.1%,58.2%,35%,-53.2% (active),42.2%,15.6%,-26.9% (active),42.9%,18.4%,32%,-15.2% (active),-25.5% (active),57.9%,36.1%,44%,-18.1% (active),45.2%,27.3%
C=C1C[C@@]2(C)C(CC[C@]3(C)C2CC=C2C4CC(C)(C)C[C@@H](OC(=O)/C(C)=C\C)[C@]4(C(=O)O)CC[C@]23C)C(C)(C)C1=O (some centres undefined),-45.6% (active),-72.8% (active),46.7%,25.9%,-37.2% (active),-6.98% (active),-2.25% (active),-77.9% (active),-11.2% (active),10.3%,1.39% (active),36.5%,22.7%,-75.6% (active),50.4%,59.8%,-19.8% (active),17.1%,-14.2% (active)
Cc1cc(C#Cc2ccc(C(C)(C)C)cc2)ccc1-n1c(/C=C/c2c(Cl)cccc2Cl)nc2ccccc2c1=O,97.9%,108%,92.8%,104%,96.3%,105%,95.8%,109%,103%,110%,101%,116%,122%,127%,96.8%,97.9%,106%,110%,106%
COc1ccc2c(c1)N(Cc1ccc(Cl)cc1)CCC2N1CCCC1=O (centres undefined),52.7%,46.5%,39.9%,52.4%,39.1%,32%,44.4%,48.6%,67.3%,43.9%,47.4%,39.8%,61.8%,39.4%,59.2%,28.3%,48.5%,63.6%,60.9%
CCCCCCCC/C=C\CCCCCCCC(=O)OCCCCCC,98.4%,94.7%,111%,121%,111%,104%,90.6%,105%,124%,103%,100%,120%,136%,104%,108%,95.6%,109%,95.7%,112%
CCOC(=O)Cc1cc(Br)c(OCc2ccccc2)c(Br)c1,94.1%,88.4%,102%,96.4%,114%,80.3%,104%,92.8%,127%,115%,86%,106%,89.1%,96.4%,106%,92.3%,106%,99.6%,99.6%
